Measurements published in ChEMBL document CHEMBL3988442, “University of Dundee, Small-Polar-MMV Screening Library” (2021).
Among all 48,000 compounds or so, about 13,000 (27%) showed an effect of 50% or more. This is one part of the list.

System: Wolbachia pipientis
Assay: Anti-Wolbachia Cell-Based Screen
Format: functional
Design: scale not given: in the data most compounds retested in dose-response had high values
Settings: 5 µM

Which “Percent Effect” value does the source give for `O=S(=O)(NC(CO)Cc1c[nH]c2ccccc12)c1cncc(F)c1` (stereo not given) here?
The value was 0.282%.

How did the “Percent Effect” value turn out when `COCc1csc(NC(=O)NCc2ccccn2)n1` was run?
Its value is 11.42%.

How did the “Percent Effect” value turn out when `Cc1ccc(C2CSCCN2C(=O)c2ccc(C(N)=O)cc2)o1` (stereo not given) was run?
The value was -7.519%.

`CCc1ccc2nc(C)cc(C(=O)N3C[C@H]4CCC[C@@]4(CO)C3)c2c1` was tested. Which “Percent Effect” value did it give?
Its value is -46.54%.

For `COc1ccc(CCN2CCc3c(nc(C4CC4)n3C)C2)cc1`, which “Percent Effect” value is on record?
The value was -1.016%.

Which “Percent Effect” value does the source give for `CCc1ncnc2c1CCN(c1ncc(F)cn1)CC2` here?
Its value is -14.13%.

`COCc1cc(N2C[C@@H](C)[C@](O)(C3CC3)C2)ncn1` was tested. Which “Percent Effect” value did it give?
Its value is -1.024%.

For `CN(C)C(=O)N1CC[C@]2(O)CCN(C(=O)c3ccc(C#N)nc3)C[C@@H]2C1`, which “Percent Effect” value is on record?
Its value is 0.1052%.

For `CC(=O)Nc1cccc2c1ccn2CC(=O)Nc1ncc[nH]1`, which “Percent Effect” value is on record?
Its value is 101.7%.

With `Cc1ccc(C)c2c(C)c(C(=O)NCC[S+](C)[O-])[nH]c12` (stereo not given) as the molecule, how does the “Percent Effect” value read?
The value was 91.32%.

With `O=C(NCCC1CN(Cc2cccnc2)CCO1)c1ccsc1` (stereo not given) as the molecule, how does the “Percent Effect” value read?
The value was -9.218%.

With `CC(NCCCC#N)c1ccc(-c2cccnc2)cc1` (stereo not given) as the molecule, how does the “Percent Effect” value read?
The value was -3.574%.

With `CC(C(=O)N1CCc2sccc2C1)N1CCCN(C2CC2)CC1` (stereo not given) as the molecule, how does the “Percent Effect” value read?
Its value is 6.579%.

`NC(=O)c1cc(C2CCCN(C(=O)CCc3cscn3)C2)n[nH]1` (stereo not given) was tested. Which “Percent Effect” value did it give?
The value was 0.5679%.

With `CC(C)(C)SCCNC(=O)[C@@]12CNC[C@@H]1CN(S(C)(=O)=O)C2` as the molecule, how does the “Percent Effect” value read?
Its value is 5.951%.

How did the “Percent Effect” value turn out when `COCc1noc(-c2ccc(N3CCCCC3COC)nc2)n1` (stereo not given) was run?
The value was 2.136%.

For `O=C(NCc1cccc(F)c1)NCC(O)c1cccc(F)c1` (stereo not given), which “Percent Effect” value is on record?
Its value is 96.97%.

With `Cc1nccc(CN2CC[C@@]3(CCCN3Cc3ccccc3)[C@@H](O)C2)n1` as the molecule, how does the “Percent Effect” value read?
The value was 93.51%.

For `CCN1C(=O)[C@H]2CN(CC(C)C)C[C@H]2C12CCN(C(=O)NC(C)C)CC2.O=C(O)C(F)(F)F`, which “Percent Effect” value is on record?
The value was -7.35%.

`Fc1cccc(CN2CCO[C@H]3[C@@H](OCc4ccccn4)CC[C@@H]32)c1` was tested. Which “Percent Effect” value did it give?
The value was 10.15%.

With `CC(C)COCC1CN(Cc2ccco2)Cc2ncn(C)c21` (stereo not given) as the molecule, how does the “Percent Effect” value read?
Its value is 120.7%.

For `CN(C)CCCNCC1CCOC(C)(C)C1` (stereo not given), which “Percent Effect” value is on record?
Its value is 84.35%.

Which “Percent Effect” value does the source give for `Cc1ccc(SCCN(C)C(=O)c2cn([C@H]3CC[C@@H](N)CC3)nn2)cc1` here?
Its value is 1.127%.

Which “Percent Effect” value does the source give for `Cn1cc(CN2CC(C(=O)Nc3ccccc3)C3(CCOCC3)C2)cn1.O=C(O)C(F)(F)F` (stereo not given) here?
Its value is 0.729%.

For `Cc1cc(NC(=O)CN2CCn3c(nnc3C3CC3)C2)no1`, which “Percent Effect” value is on record?
The value was -12.55%.

With `CCn1c(C)nnc1SCCNC(=O)CC1CCc2ccccc21` (stereo not given) as the molecule, how does the “Percent Effect” value read?
Its value is -3.198%.

For `O=C(CN1CCOC1=O)N(Cc1ccccc1)Cc1nccs1`, which “Percent Effect” value is on record?
The value was 101.3%.

How did the “Percent Effect” value turn out when `CSCCNC(=O)c1cc(Br)cn1C(C)C` was run?
Its value is -6.324%.

With `O=S(=O)(NCC1CCN(c2ccccn2)CC1)c1ccccc1F` as the molecule, how does the “Percent Effect” value read?
Its value is -4.881%.

`Cc1cc(C)n(Cc2cccc(C(=O)N(CCC#N)CCC#N)c2)n1` was tested. Which “Percent Effect” value did it give?
The value was -7.761%.

`CCN(C(=O)CN1CCC(c2n[nH]c(C3CC3)n2)CC1)C1CC1` was tested. Which “Percent Effect” value did it give?
Its value is 20.34%.

Which “Percent Effect” value does the source give for `Cc1cccc(-c2noc(CN3CCc4c(ncn4C4CC4)C3)n2)c1` here?
The value was -0.5665%.

For `c1ccc(-c2noc(CN3CCc4cncnc4C3)n2)nc1`, which “Percent Effect” value is on record?
The value was 12.32%.

With `CC(NC(=O)N(C)CCCOc1ccc(F)cc1)c1nncn1C` (stereo not given) as the molecule, how does the “Percent Effect” value read?
Its value is 8.721%.

With `CCOC(=O)N1CCCn2nc(C(=O)NCCN(C)C)cc2C1` as the molecule, how does the “Percent Effect” value read?
The value was -7.985%.

With `COc1cccc(-c2cnc3n2CCC32CCN(C(C)=O)CC2)c1` as the molecule, how does the “Percent Effect” value read?
Its value is 0.6434%.

With `O=C(c1ccsc1)N1CCC2(CC1)CCN(S(=O)(=O)C1CC1)CC2` as the molecule, how does the “Percent Effect” value read?
The value was 99.84%.

`COCCN1C(=O)[C@H]2CC[C@@H]1CN(Cc1nnc(C3CC3)o1)C2` was tested. Which “Percent Effect” value did it give?
Its value is 101%.

How did the “Percent Effect” value turn out when `O=C(CSc1ccccc1Cl)NS(=O)(=O)c1ccc2c(c1)OCCO2` was run?
Its value is 0.8211%.

`CCN(CC)C(=O)[C@@H]1C[C@@H](NC(=O)c2cccn2C2CC2)CN1C` was tested. Which “Percent Effect” value did it give?
The value was 0.5236%.

With `Cn1cccc1C(=O)N1CCc2ncc(Cn3cccn3)n2CC1` as the molecule, how does the “Percent Effect” value read?
The value was -10.36%.

`CCN(c1ccc(C(=O)N2CCCCCC2)cc1)S(=O)(=O)CC` was tested. Which “Percent Effect” value did it give?
The value was 148.2%.

For `Cc1ccc(CNC(=O)Nc2nnc(C)s2)cn1`, which “Percent Effect” value is on record?
Its value is 3.385%.

`Cc1nc(CN2CCC3(CC2)CC(=O)N(C)c2ccccc23)cs1.O=C(O)C(F)(F)F` was tested. Which “Percent Effect” value did it give?
The value was -15.31%.

How did the “Percent Effect” value turn out when `CC(=O)NCc1nc(Cc2cccc(Cl)c2)nn1C1CCN(C)CC1` was run?
The value was 14.05%.

Which “Percent Effect” value does the source give for `CC(C)c1cc(NC(=O)c2ccc(C(=O)NC(C)(C)C)cc2)[nH]n1` here?
Its value is -2.024%.

For `CCC(=O)N1CCCCC1c1nc(O)c2c(n1)CN(C(=O)C1CC1)CC2` (stereo not given), which “Percent Effect” value is on record?
The value was 109.8%.

`Cc1ccc(C(=O)N(C)CCNS(C)(=O)=O)cc1Br` was tested. Which “Percent Effect” value did it give?
The value was -2.447%.

`Cn1cc(CN2CCc3onc(C(=O)Nc4cccnc4)c3C2)cn1` was tested. Which “Percent Effect” value did it give?
The value was 104.3%.

`O=S(=O)(C1CC1)N1CCOC2(COCCN(c3ncccn3)C2)C1` (stereo not given) was tested. Which “Percent Effect” value did it give?
Its value is -6.11%.

`Cc1c(C(=O)NC(CN2CCCC2=O)c2ccccc2)cnn1C` (stereo not given) was tested. Which “Percent Effect” value did it give?
The value was -6.718%.

For `CCNC(=O)NC(=O)CN1CCC(c2c[nH]c3ccc(OC)cc23)CC1`, which “Percent Effect” value is on record?
The value was -12.44%.

`Cc1ccc(Cl)cc1NS(=O)(=O)c1cc(C(N)=O)n(C)c1` was tested. Which “Percent Effect” value did it give?
Its value is -91.07%.

`O=C(c1cccnc1N1CCOCC1)N1CCCC1Cn1cccn1` (stereo not given) was tested. Which “Percent Effect” value did it give?
Its value is 1.919%.

For `Cc1ncc(C(=O)NC2CCN(CCOc3ccc(Br)cc3)CC2)s1`, which “Percent Effect” value is on record?
The value was -10.45%.

Which “Percent Effect” value does the source give for `COc1coc(C(=O)Nc2nc(C)cs2)cc1=O` here?
Its value is 134.8%.

Which “Percent Effect” value does the source give for `CN1C[C@@H](N)C[C@H]1C(=O)N1CCC(CCCc2ccccc2)CC1` here?
Its value is 99.37%.

`CC(C)CN1CC(O)CN(S(=O)(=O)c2ccc(F)cc2)CC1=O` (stereo not given) was tested. Which “Percent Effect” value did it give?
The value was 103.6%.

For `O=C(NCc1cnc2n1CCN(Cc1cccs1)C2)c1ccno1.O=C(O)C(F)(F)F`, which “Percent Effect” value is on record?
The value was -34.76%.

`CN1CCN(c2ccc3ccc(C(=O)N4CCCCO4)cn23)CC1.O=C(O)C(F)(F)F` was tested. Which “Percent Effect” value did it give?
Its value is -14.14%.

How did the “Percent Effect” value turn out when `COCC1CCN(S(=O)(=O)N2C[C@@H](C)[C@](O)(C3CC3)C2)CC1` was run?
The value was -6.27%.

Which “Percent Effect” value does the source give for `c1ccc(-c2cc(CN3CCCC(Cn4cncn4)C3)on2)cc1` (stereo not given) here?
The value was 156.9%.

With `O=C(c1cccc(F)c1)N(CCCO)S(=O)(=O)c1cccs1` as the molecule, how does the “Percent Effect” value read?
Its value is -5.785%.

How did the “Percent Effect” value turn out when `Cc1ncc(C(=O)N2C[C@H](CO)C[C@H](CN3CCOCC3)C2)c(=O)[nH]1` was run?
The value was -13.12%.

`Cc1nc(C)c(C)c(N2CCC(NCCOc3ccccc3)CC2)n1` was tested. Which “Percent Effect” value did it give?
Its value is 8.772%.
